Results from PubChem BioAssay AID504357 (The Scripps Research Institute Molecular Screening Center, 2011).
In all, about 340,000 compounds went through this assay and about 700 (0.21%) were called active. The sample as a whole holds a higher share of actives than the screen did. Unmarked numbers belong to inactive results. Rule as the data show it: active = inhibition above about 22% (passing the limit was not always enough); inactive = the rest.

Target: Mu-type opioid receptor (Homo sapiens) + Delta-type opioid receptor (Homo sapiens) (UniProt P35372+P41143)
Sequence (P35372 whole entry, looked up): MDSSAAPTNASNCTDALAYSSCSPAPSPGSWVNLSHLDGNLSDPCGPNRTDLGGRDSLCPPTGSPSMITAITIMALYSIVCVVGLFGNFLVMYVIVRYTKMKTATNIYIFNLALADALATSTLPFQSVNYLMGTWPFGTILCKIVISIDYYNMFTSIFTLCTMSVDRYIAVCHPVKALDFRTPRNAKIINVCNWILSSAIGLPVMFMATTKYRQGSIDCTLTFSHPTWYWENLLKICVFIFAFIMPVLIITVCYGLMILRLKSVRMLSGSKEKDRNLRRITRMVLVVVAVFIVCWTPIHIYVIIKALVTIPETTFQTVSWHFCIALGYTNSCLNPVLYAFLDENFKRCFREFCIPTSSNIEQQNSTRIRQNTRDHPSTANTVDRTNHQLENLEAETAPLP
Sequence (P41143 whole entry, looked up): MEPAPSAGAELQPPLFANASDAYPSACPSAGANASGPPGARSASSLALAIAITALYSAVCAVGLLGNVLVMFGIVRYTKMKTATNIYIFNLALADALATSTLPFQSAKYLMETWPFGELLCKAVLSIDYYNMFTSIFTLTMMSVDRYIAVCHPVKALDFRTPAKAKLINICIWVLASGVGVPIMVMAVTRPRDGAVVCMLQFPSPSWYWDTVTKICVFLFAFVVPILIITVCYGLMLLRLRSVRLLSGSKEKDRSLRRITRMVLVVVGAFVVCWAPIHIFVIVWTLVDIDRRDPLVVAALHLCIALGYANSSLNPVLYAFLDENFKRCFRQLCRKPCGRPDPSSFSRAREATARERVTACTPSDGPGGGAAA
Test: OPRM1-OPRD1 heterodimer inverse agonism – cell-based, luminescence, primary screen (AID 504357);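 also: 0% = cells with DMSO and 100% = wells without cells with DMSO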
Conditions: cell-based MOR-DOR heterodimer luminescence, at 9.3 µM, active compounds read high

SMILES | inhibition
COc1cc(C2C(N3C(=O)c4ccccc4C3=O)C(=O)N2c2ccc(C)c(C)c2)cc(OC)c1OC (centres undefined) | 8.56%
Cc1ccc(CN(C(=O)c2sc3ccccc3c2Cl)C2CCS(=O)(=O)C2)cc1 (centres undefined) | -141%
COC(=O)c1cccc(C(=O)N2CCCC(Nc3ccc4c(c3)OCCO4)C2)c1 (centres undefined) | -2.83%
Cn1c(=S)sc2ccc3ccccc3c21 | -28.3%
Cc1ccc2c(c1)-c1c(ssc1=S)C(C)(C)N2C(=O)CN1C(=O)c2ccccc2C1=O | 11.6%
O=C1NC(=O)C(CCc2ccccc2)(c2ccccc2)N1 (centres undefined) | 16.3%
CSCCC(NC(=O)COc1ccccc1)C(=O)OCc1ccc(Cl)cc1 (centres undefined) | -17.1%
CN(C)CCn1c2c(c(SCC(=O)NCc3ccccc3)nc1=O)CCC2 | -0.58%
COc1ccc(N2CC(NS(=O)(=O)c3ccc4ccccc4c3)CC2=O)cc1 (centres undefined) | 7.42%
NNc1cccc(C=Cc2ccccc2)cc1=O | -23.2%
Cc1cc(/C=C2/SC(=O)N(CC(=O)OC(C)C)C2=O)c(C)n1C | 5.02%
O=C(NNC(=O)c1ccc(Cl)cc1Cl)c1cccs1 | 2.42%
Cc1cccc2c1N(CCOc1ccccc1)C(=O)C2=O | 55.7% (active)
CCOC(=O)C1CCN(C(=O)CN2C(=O)c3cccnc3Oc3ccc(C)cc32)CC1 | 20%
COc1ccc(-c2ccc(CNCCCN3CCOCC3)o2)cc1Cl | -3.74%
CCOc1ccc(S(=O)(=O)N2CCCC(C(=O)N3CCC(C(N)=O)CC3)C2)cc1Cl (centres undefined) | 5.16%
COC(=O)CSc1nc2c(c(C3CC=CCC3)c1C#N)CCC2 (centres undefined) | 0.33%
CCc1noc(C)c1C(=O)N1CCN(S(=O)(=O)c2cccc(C(F)(F)F)c2)CC1 | 9.18%
O=S(=O)(c1ccc(Br)cc1)n1ccc2ccccc21 | -60.1%
CN(/N=C/c1ccccc1)C(=S)c1ccccc1 | -3.87%
COC(=O)C1=C(C(=O)OC)[C@@H]2N(C)c3ccccc3[C@@]23C[C@@H](C(=O)OC)N(C(=O)c2ccco2)C3=N1 | 7.48%
COC(=O)Cc1c(-c2[nH]c3ccccc3c2CC(=O)OC)[nH]c2ccccc12 | 42.2% (active)

SMILES | inhibition
CC1CCN(C(=O)c2ccc3c(=O)n4c(nc3c2)CCCCC4)CC1 | -4.92%
Oc1[nH]c2ccccc2c1N=Nc1c(F)c(F)c(F)c(F)c1F | 13.1%
C[n+]1ccc(C(=O)NCc2ccccc2)cc1 | -0.68%
COc1ccc(NC(=O)c2cccc3c2C(=O)N(CC2CCCO2)C3)cc1OC (centres undefined) | 16.3%
CCOC(=O)N1CCN(C(=O)c2ccccc2N(Cc2ccccc2)S(=O)(=O)c2ccc(OC)cc2)CC1 | -2.13%
O=S(=O)(NCc1ccccc1)c1ccc(S(=O)(=O)N2CCCC2)cc1 | 7.6%
O=C(O)CCN1C(=O)CC2(CCCCC2)C1=O | 14.8%
CCOC(=O)CN1C(=O)C(=O)c2cc(C)ccc21 | 40.6% (active)
O=C1C(Cc2ccc(O)cc2)NC(=S)N1Cc1ccccc1 (centres undefined) | 17.3%
CC(=O)N1c2ccc(S(=O)(=O)N3CCCC(C(=O)Nc4ccc(C)cc4C)C3)cc2CC1C (centres undefined) | -10.6%
O=C(CCl)NNc1cccc(Cl)n1 | 75% (active)
Nc1ccc2c(c1)C(O)c1ccc(Cl)cc1-2 (centres undefined) | -2.52%
N#Cc1cccc(NC(=O)CCC2CCCC2)c1 | -3.46%
CC(CC(=O)N1CCN(c2ccccc2)CC1)S(=O)(=O)c1ccc2c(c1)NC(=O)CS2 (centres undefined) | 4.28%
Cc1ccccc1C(CC(=O)c1cccs1)C(C#N)C#N (centres undefined) | 8.61%
Cc1ccc(C(=O)NC2CCN(C(=O)Nc3ccc(F)cc3)CC2)cc1 | 6.33%
Cc1ccc2c(c1)C(O)(CC(=O)c1cccc(-n3cccc3)c1)C(=O)N2 (centres undefined) | 17.9%
COc1cc(NS(=O)(=O)c2ccc3ccccc3c2)c2ncccc2c1 | 38.6% (active)
CC(C)OC(=O)CN1C(=O)C(=O)c2ccccc21 | 96.4% (active)
N#CC1=C(N)C(C#N)(C#N)[C@H](c2ccsc2)[C@H]2COCC=C12 | 25.7% (active)
Cc1ccc(Cc2nnc(SCC(=O)Nc3ccc(C)cc3C)[nH]c2=O)cc1 | -25.8%
Cc1cccc2c1N(CC(=O)OC(C)C)C(=O)C2=O | 67.2% (active)

SMILES | inhibition
CN(CC(=O)O)C(=O)c1ccccc1 | 10.9%
Cc1c(C(=O)N(Cc2ccccc2)Cc2cccnc2)cnn1-c1ccc(F)cc1 | 15.9%
O=S(=O)(c1cnccc1N1CCN(/N=C/c2ccc(Br)cc2)CC1)N1CCCCC1 | 6.92%
COc1ccccc1CN1CCCC(N2CCN(c3ccc(F)cc3)CC2)C1 (centres undefined) | 8.79%
O=C(NCC1COc2ccccc2O1)C1(c2ccccc2)CCCC1 (centres undefined) | 4.79%
O=C(CCN1CCN(C/C=C/c2ccccc2)CC1)Nc1ccccc1Cl | 1.43%
CCOC(=O)CN1C(=O)C(O)(CC(=O)c2ccccn2)c2ccccc21 (centres undefined) | 49.5% (active)
Cc1cc(C)c(S(=O)(=O)n2cc(C(C)C(N)C(=O)O)c3ccccc32)c(C)c1 (centres undefined) | 8.06%
CC(c1ccco1)N(C(=O)c1ccc(S(=O)(=O)N2CCCCC2)cc1)c1ccccn1 (centres undefined) | 13.7%
CN(C)/C=C1\C=C(c2ccccc2)OC1=O | 5.39%
CCCNC(=O)CCn1cc(-c2ccc(OC)cc2)nc1CCN | 7.6%
CCOC(=O)c1cccc(NC(=O)C2CCN(c3ncnc4c3nc3n4CCCCC3)CC2)c1 | -0.14%
CCSC1=NCCN1S(=O)(=O)c1ccc(F)cc1 | 2.33%
COC(=O)c1cc2occc2n1Cc1nc(-c2ccccc2C)oc1C | -3.9%
Cc1cccc(C2c3[nH]c4ccccc4c3CCN2C(=O)c2cc(-c3cccn3C)n[nH]2)n1 (centres undefined) | -17.1%
Cc1ccc(NNC(=O)c2cccs2)cc1Cl | 53.4% (active)
CCN(CC(=O)NCc1ccco1)S(=O)(=O)c1ccc(F)cc1 | -7.35%
Cc1cccc(NC(=O)Cc2ccc(Br)cc2)n1 | 2.04%
CN(C(=O)CCn1c(=S)oc2ccccc21)C1CCCCC1 | 10.3%
CC1CCCC(N2CCN(C(=O)c3ccc(F)cc3)CC2)C1 (centres undefined) | 1.43%
